Test results reported in PubChem BioAssay (EPA / NIEHS).
Several values for one entry are separate records, joined by “and”; a condition that tells them apart may be missing. Identical values can stand only once. Activity calls are given as the source filed them. Rule for the calls: active = hit-call score of the fitted dose curve at least 0.9, where 1 is the maximum; inactive = score below 0.9.

Test: APR_HepG2_MitoMass_1hr: Apredica 1-hour HepG2 Assay for Mitochondrial Mass (AID 2282674)
Conditions: high-content imaging, actives raise or lower the signal
Description: APR_HepG2_1hr is a cell-based, multiplexed-readout assay that uses HepG2, a human liver cell line, with measurements taken at 1 hour after chemical dosing in a 384-well plate.APR_HepG2_MitoMass_1hr is one of 10 assay component(s) measured or calculated from the APR_HepG2_1hr assay. It is designed to make measurements of cell phenotype, a form of morphology reporter, as detected with fluorescence intensity signals by HCS Fluorescent Imaging technology.Data from the assay component APR_HepG2_MitoMass_1hr was analyzed into 1 assay endpoint. This assay endpoint, APR_HepG2_MitoMass_1hr, was analyzed with bidirectional fitting relative to DMSO as the negative control and baseline of activity. Using a type of morphology reporter, gain or loss-of-signal activity can be used to understand changes in the signaling. Furthermore, this assay endpoint can be referred to as a primary readout, because this assay has produced multiple assay endpoints where this one serves a signaling function. To generalize the intended target to other relatable targets, this assay endpoint is annotated to the cell morphology intended target family, where the subfamily is organelle conformation.
Cells were treated with dimethyl sulfoxide (DMSO) as a solvent control at a final concentration of 0.5% v/v or with compounds in DMSO with a resulting final DMSO concentration of 0.5% v/v. Compound treatment was done at concentrations of 0.39, 0.78, 1.56, 3.12, 6.24, 12.5, 25, 50, 100, and 200 uM in duplicate on each plate. Cells were treated with compounds for 1, 24, or 72 hr. Carbonyl […] m-chloro-phenylhydrazone (CCCP) and taxol were used as positive controls for mitochondrial function and cytoskeletal stability, respectively; DMSO served as the negative control for this experiment. Cells were fixed by the direct addition of 50 uL formaldehyde in Hank's Balanced Salt Solution (HBSS) to a final concentration of 3.7%. After incubation in the fixation medium for 30 min at room temperature (293-298 K), cells were rinsed twice with HBSS and treated with cell permeabilization buffer (16 uL of 0.5% Triton X-100) for 10 min at room temperature (293-298 K) before labeling. For mitochondrial membrane potential and mitochondrial measurements, pre-fixed cells were incubated with 50 uL of MitoTracker Red CMXRos (Invitrogen) at a concentration of 250 nM for 30 min before fixation. In the remaining cases, post-fixed cells were labeled by incubation with a multiplexed mixture of primary antibodies in HBSS for 60 min at room temperature (293-298 K) to detect immunoreactivity of c-Jun (1:500), phospho-histone H3 (1:100), phospho-histone H2A.x (1:200), p53 (1:400), alpha-tubulin (1:200) and Hoechst 33342 (2 ug/mL). Cells were labeled for multiplexed imaging on two separate plates: a) Hoechst 33342, MitoTracker Red, phospho-histone H3, and alpha-tubulin, and b) Hoechst 33342, phospho-histone H2A.x, and c-Jun. A final rinse with HBSS (50 uL) was performed before analysis. The primary and secondary antibodies for the proteins were phospho-histone H3 (rabbit anti-phospho-histone H3 and FITC-donkey anti-rabbit IgG), phospho-histone H2A.x (mouse anti-phospho-histone H2A.x and FITC-donkey anti-mouse IgG), c-Jun (rabbit anti-phospho-c-Jun and Cy3-donkey anti-rabbit IgG), p53 (sheep anti-p53 and Cy5-donkey anti-sheep IgG), alpha-tubulin (mouse anti-alpha-tubulin and Cy5-donkey anti-mouse IgG). These antibodies are available as the CellCiphr HepG2 assay kit (Millipore).Digital images of each well were captured using a Cellomics ArrayScan VTI (Thermo Scientific Cellomics) (0.8 NA objective, 0.63x optical coupler, and XF-93 filter set) at 20x magnification. The images were acquired using the autofocus feature of the ArrayScan instrument, which entails the following steps. First, the camera focuses on channel 1 (Hoechst 33342), where nuclei are identified. Second, a Z offset of 1 um is used for capturing mitochondria (MitoTracker Red). Third, a Z offset of -2 um is used for capturing the cytoskeleton (tubulin). […]
In the case of `CCNc1nc(Cl)nc(NC(C)C)n1`, the outcome was “inactive”. With `CCCCOC(=O)c1ccccc1C(=O)OCCCC` the outcome was “inactive”. For `CCOC(=O)CC(SP(=S)(OC)OC)C(=O)OCC` (stereo not given), the outcome was “inactive”. For `CC(Oc1ccc(Cl)cc1Cl)C(=O)O` (stereo not given), the outcome was “inactive”. For `CCCCNC(=O)OCC#CI`, the AC50 was 47.8 µM (active) and 60.6 µM (active). For `O=C(Nc1ccccc1)Nc1ccnc(Cl)c1`, the outcome was “inactive”. In the case of `CC(C)C1(C)N=C(c2nc3ccccc3cc2C(=O)O)NC1=O` (stereo not given), the outcome was “inactive”. In the case of `Fc1ccc(Oc2ccnc3cc(Cl)cc(Cl)c23)cc1`, the outcome was “inactive”. In the case of `O=C(O)c1nc(Cl)ccc1Cl`, the outcome was “inactive”. In the case of `COc1cnc(OC)n2nc(NS(=O)(=O)c3c(OCC(F)F)cccc3C(F)(F)F)nc12`, the outcome was “inactive”. For `CCON=C(CC)C1=C(O)CC(c2c(C)cc(C)cc2C)CC1=O` (stereo not given), the outcome was “inactive”. With `Cc1c(F)c(F)c(COC(=O)C2C(/C=C(\Cl)C(F)(F)F)C2(C)C)c(F)c1F` (stereo not given) the outcome was “inactive”. For `Oc1ccccc1-c1ccccc1`, the outcome was “inactive”. For `COc1nc(C)nc(NC(=O)NS(=O)(=O)c2ccccc2Cl)n1`, the outcome was “inactive”. In the case of `CCCN(CCC)c1c([N+](=O)[O-])cc(S(N)(=O)=O)cc1[N+](=O)[O-]`, the outcome was “inactive”. For `COC(=O)C=C(C)OP(=O)(OC)OC`, the outcome was “inactive”. With `COc1nc(NC(C)C)nc(NC(C)C)n1` the outcome was “inactive”. With `N#Cc1cc(Br)c(O)c(Br)c1` the outcome was “inactive”. For `COC(=O)C(C)Oc1ccc(Oc2ccc(Cl)cc2Cl)cc1` (stereo not given), the outcome was “inactive”. With `COC(=O)c1ccccc1C(=O)OC` the outcome was “inactive”. With `Cc1ccc(-c2c(Cl)nc(C#N)n2S(=O)(=O)N(C)C)cc1` the outcome was “inactive”. For `COc1ccc(C(c2ccc(OC)cc2)C(Cl)(Cl)Cl)cc1`, the outcome was “inactive”. With `CCCCNC(=O)n1c(NC(=O)OC)nc2ccccc21` the outcome was “inactive”. In the case of `CCOP(=S)(OCC)SCn1c(=O)oc2cc(Cl)ccc21`, the outcome was “inactive”. With `CCCC1COC(Cn2cncn2)(c2ccc(Cl)cc2Cl)O1` (stereo not given) the outcome was “inactive”. For `OC(c1ccc(Cl)cc1)(c1cncnc1)c1ccccc1Cl` (stereo not given), the outcome was “inactive”. In the case of `CC(C)(C)c1ccc(CSc2cnn(C(C)(C)C)c(=O)c2Cl)cc1`, the outcome was “inactive”. With `CCCCC(CC)COC(=O)c1ccccc1C(=O)OCC(CC)CCCC` (stereo not given) the outcome was “inactive”. For `C=CCC1=C(C)[C@@H](OC(=O)[C@@H]2[C@@H](C=C(C)C)C2(C)C)CC1=O`, the outcome was “inactive”. For `N#Cc1nn(-c2c(Cl)cc(C(F)(F)F)cc2Cl)c(N)c1S(=O)C(F)(F)F` (stereo not given), the outcome was “inactive”. In the case of `CC(C)Oc1cc(-n2nc(C(C)(C)C)oc2=O)c(Cl)cc1Cl`, the outcome was “inactive”. For `CC1=C(C(=O)Nc2ccccc2)SCCO1`, the outcome was “inactive”. In the case of `CCc1nn(C)c(C(=O)NCc2ccc(C(C)(C)C)cc2)c1Cl`, the outcome was “inactive”. With `C=CCC1=C(C)C(OC(=O)C2C(C=C(C)C)C2(C)C)CC1=O` (stereo not given) the outcome was “inactive”. In the case of `COc1nc(C)nc(NC(=O)NS(=O)(=O)c2ccccc2CCC(F)(F)F)n1`, the outcome was “inactive”. With `CCNc1nc(Cl)nc(NCC)n1` the outcome was “inactive”. In the case of `CNC(=O)ON=CC(C)(C)SC`, the outcome was “inactive”. With `N#CC(CCc1ccc(Cl)cc1)(Cn1cncn1)c1ccccc1` (stereo not given) the outcome was “inactive”. For `COP(=S)(OC)Oc1nc(Cl)c(Cl)cc1Cl`, the outcome was “inactive”. With `COC(=O)N(OC)c1ccccc1COc1ccn(-c2ccc(Cl)cc2)n1` the outcome was “inactive”.
